From PubChem BioAssay (NCATS)
Inconclusive results are not listed. A call without a number means that no potency is given here. Activity calls are given as the source filed them. Calls follow the shape of the dose curve; as a rule, active = well fitted curve in the direction sought with a large enough effect; inconclusive = small, poorly fitted or top-dose-only effect, or another doubt; inactive = no such curve, though single readings can be large; an effect the other way counts as inactive or inconclusive.

Legend:
[1] = qHTS of pediatric cancer cell lines to identify multiple opportunities for drug repurposing: Primary screen for OHS-50 cells (AID 1347103); also: nearly all actives have a fitted effect of over 40% in size
How it was run: (§1)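 Cells (500-1,000/well) rested 5 h, then received compounds for 48 h; metabolically active cells were measured by CellTiter-Glo luminescence. Final concentrations spanned up to 46 µM (MIPE, 11-point) or 0.59 nM-46 µM (NPC, 8-point) in primary screens, 11-point in follow-ups.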

[2] = qHTS of pediatric cancer cell lines to identify multiple opportunities for drug repurposing: Primary screen for RD cells (AID 1347104); also: nearly all actives have a fitted effect of over 55% in size
How it was run: (§2)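 Phenotypic viability qHTS, 48 h compound exposure, CellTiter-Glo luminescence read-out; multi-concentration dosing so that potency and efficacy derive directly from the primary screen's curves.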

[3] = qHTS of pediatric cancer cell lines to identify multiple opportunities for drug repurposing: Primary screen for MG 63 (6-TG R) cells (AID 1347105); also: nearly all actives have a fitted effect of over 50% in size
How it was run: as §2

[4] = qHTS of pediatric cancer cell lines to identify multiple opportunities for drug repurposing: Primary screen for control Hh wild type fibroblast cells (AID 1347106); also: nearly all actives have a fitted effect of over 55% in size
How it was run: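 Viability after 48 h compound treatment at 37C, 500-1,000 cells/well, read as ATP luminescence with CellTiter-Glo. Primary screens used 11-point (MIPE, 0.78 nM-46 µM) or 8-point (NPC, 0.59 nM-46 µM) final concentrations; follow-up screens used 11-point dilutions.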

[5] = qHTS of pediatric cancer cell lines to identify multiple opportunities for drug repurposing: Primary screen for Rh30 cells (AID 1347107); also: nearly all actives have a fitted effect of over 75% in size
How it was run: as §1

[6] = qHTS of pediatric cancer cell lines to identify multiple opportunities for drug repurposing: Primary screen for Rh41 cells (AID 1347108); also: nearly all actives have a fitted effect of over 70% in size
How it was run: as §2

[7] = qHTS of pediatric cancer cell lines to identify multiple opportunities for drug repurposing: Confirmatory screen for NB1643 cells (AID 1347109); also: nearly all actives have a fitted effect of over 45% in size
How it was run: as §1

[8] = qHTS of pediatric cancer cell lines to identify multiple opportunities for drug repurposing: Confirmatory screen for SK-N-MC cells (AID 1347111);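 also: cells exposed to compound for 48 h before the readout; nearly all actives have a fitted effect of over 70% in size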
How it was run: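 Seed 500-1,000 cells/well; rest 5 h at 37 degrees C. Pin-transfer compounds, 11-point titration. Incubate 48 h. Add CellTiter-Glo, 15 min RT, read luminescence.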

[9] = qHTS of pediatric cancer cell lines to identify multiple opportunities for drug repurposing: Confirmatory screen for BT-12 cells (AID 1347112); also: nearly all actives have a fitted effect of over 55% in size
How it was run: as §1

[10] = qHTS of pediatric cancer cell lines to identify multiple opportunities for drug repurposing: Confirmatory screen for LAN-5 cells (AID 1347113); also: nearly all actives have a fitted effect of over 65% in size
How it was run: as §1

[11] = qHTS of pediatric cancer cell lines to identify multiple opportunities for drug repurposing: Confirmatory screen for DAOY cells (AID 1347114); also: nearly all actives have a fitted effect of over 65% in size
How it was run: (§3)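 Viability measured as metabolically active cells via CellTiter-Glo luminescence following 48 hours of compound exposure, 11-point dilutions in confirmatory testing. 500-1,000 cells/well plated 5 hours before dosing; controls were DMSO and 2.3 µM bortezomib.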

[12] = qHTS of pediatric cancer cell lines to identify multiple opportunities for drug repurposing: Confirmatory screen for SJ-GBM2 cells (AID 1347116); also: nearly all actives have a fitted effect of over 60% in size
How it was run: as §3

[13] = qHTS of pediatric cancer cell lines to identify multiple opportunities for drug repurposing: Confirmatory screen for BT-37 cells (AID 1347117); also: nearly all actives have a fitted effect of over 55% in size
How it was run: as §1

[14] = qHTS of pediatric cancer cell lines to identify multiple opportunities for drug repurposing: Confirmatory screen for TC32 cells (AID 1347118);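 also: cells exposed to compound for 48 h before the read; nearly all actives have a fitted effect of over 65% in size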
How it was run: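 Luminescent CellTiter-Glo read-out of metabolically active TC32 cells after 48 h compound exposure. Primary: MIPE 11-point, 0.78 nM–46 µM; NPC 8-point, 0.59 nM–46 µM. Confirmatory: 11-point dilutions.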

[15] = qHTS of pediatric cancer cell lines to identify multiple opportunities for drug repurposing: Confirmatory screen for MG 63 (6-TG R) cells (AID 1347119); also: nearly all actives have a fitted effect of over 55% in size
How it was run: as §1

[16] = qHTS of pediatric cancer cell lines to identify multiple opportunities for drug repurposing: Confirmatory screen for control Hh wild type fibroblast cells (AID 1347121); also: nearly all actives have a fitted effect of over 70% in size
How it was run: as §1

[17] = qHTS of pediatric cancer cell lines to identify multiple opportunities for drug repurposing: Confirmatory screen for NB-EBc1 cells (AID 1347115);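 also: cells exposed to compound for 48 h before the viability read; nearly all actives have a fitted effect of over 45% in size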
How it was run: as §1

[18] = qHTS of pediatric cancer cell lines to identify multiple opportunities for drug repurposing: Confirmatory screen for Rh41 cells (AID 1347123); also: nearly all actives have a fitted effect of over 60% in size
How it was run: as §1

[19] = qHTS of pediatric cancer cell lines to identify multiple opportunities for drug repurposing: Confirmatory screen for RD cells (AID 1347124);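 also: cells exposed to compound for 48 h before viability readout; nearly all actives have a fitted effect of over 65% in size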
How it was run: as §1
Potency is read from the fitted curve at half-maximal effect.

For CC(=O)N[C@@H](CS)C(=O)O, the Potency [1] was “inactive”, the Potency [2] was “inactive” and the Potency [3] was “inactive”. For the same compound, the Potency [4] was “inactive”, the Potency [5] was “inactive” and the Potency [6] was “inactive”.
In the case of O=C1NCC2(CCN(CCc3ccccc3)CC2)O1, the Potency [1] was “inactive”, the Potency [2] was “inactive” and the Potency [3] was “inactive”. The Potency [4] was “inactive”, the Potency [5] was “inactive” and the Potency [6] was “inactive”.
For O=C(NC1CCOCC1)c1ccc(-c2cc(-c3cn[nH]c3-c3ccccn3)ccn2)cc1, the Potency [1] was “inactive”, the Potency [2] was “inactive” and the Potency [3] was “inactive”. The Potency [4] was “inactive”, the Potency [5] was “inactive” and the Potency [6] was “inactive”.
For OC[C@@H](O)[C@H](O)[C@H](O)[C@@H](O)CO, the Potency [1] was “inactive”, the Potency [2] was “inactive” and the Potency [3] was “inactive”. For the same compound, the Potency [4] was “inactive”, the Potency [5] was “inactive” and the Potency [6] was “inactive”.
In the case of CN1C[C@H]2c3ccccc3Oc3ccc(Cl)cc3[C@@H]2C1, the Potency [1] was 21.9 µM (active), the Potency [2] was “inactive” and the Potency [3] was “inactive”. The Potency [4] was “inactive”, the Potency [5] was “inactive” and the Potency [6] was “inactive”.
For O=C(O)c1ccccc1C(=O)Nc1ccc(-c2ccccc2)cc1, the Potency [1] was “inactive”, the Potency [2] was “inactive” and the Potency [3] was “inactive”. For the same compound, the Potency [4] was “inactive”, the Potency [5] was “inactive” and the Potency [6] was “inactive”.
For NC(CO)(CO)CCc1ccc(Sc2cccc(OCc3ccccc3)c2)cc1Cl, the Potency [1] was 27.3 µM (active), the Potency [2] was 33.2 µM (active) and the Potency [3] was 29.6 µM (active). The Potency [5] was “inactive”.
In the case of NC1CCC(Nc2nc(Nc3ccc(C(=O)N4CCCCC4)cc3)c3ncn(-c4cccc(F)c4)c3n2)CC1 (configuration not stated), the Potency [1] was “inactive”, the Potency [2] was “inactive” and the Potency [3] was “inactive”. For the same compound, the Potency [4] was “inactive”, the Potency [5] was “inactive” and the Potency [6] was “inactive”.
With NC[C@@H]1O[C@@H](O[C@H]2[C@@H](O)[C@H](O[C@@H]3[C@@H](O)[C@@H](N)C[C@H](N)[C@H]3O[C@H]3O[C@H](CN)[C@@H](O)[C@@H](O)[C@H]3N)O[C@H]2CO)[C@H](N)[C@@H](O)[C@@H]1O the Potency [1] was “inactive”, the Potency [2] was “inactive” and the Potency [3] was “inactive”. For the same compound, the Potency [4] was “inactive”, the Potency [5] was “inactive” and the Potency [6] was “inactive”.
In the case of CC(C)(C)C(=O)Oc1ccc2c(c1)nc(NC(=O)c1cccc([N+](=O)[O-])c1)n2CCCO, the Potency [1] was “inactive”, the Potency [2] was “inactive” and the Potency [3] was “inactive”. The Potency [4] was “inactive”, the Potency [5] was “inactive” and the Potency [6] was “inactive”.
With C[C@H]1[C@H](NC(=O)C(=NOC(C)(C)C(=O)O)c2csc(N)n2)C(=O)N1S(=O)(=O)O the Potency [1] was “inactive”, the Potency [2] was “inactive” and the Potency [3] was “inactive”. The Potency [4] was “inactive”, the Potency [5] was “inactive” and the Potency [6] was “inactive”.
With CC=CC[C@@H](C)C(=O)[C@H]1C(=O)N[C@@H](C(C)C)C(=O)N(C)CC(=O)N(C)[C@@H](CC(C)C)C(=O)N[C@@H](C(C)C)C(=O)N(C)[C@@H](CC(C)C)C(=O)N[C@@H](C)C(=O)N[C@H](C)C(=O)N(C)[C@@H](CC(C)C)C(=O)N(C)[C@@H](CC(C)C)C(=O)N(C)[C@@H](C(C)C)C(=O)N1C the Potency [1] was 24.3 µM (active), the Potency [2] was “inactive” and the Potency [3] was “inactive”. For the same compound, the Potency [5] was “inactive”.
For CCN(CC)C(=O)c1ccc(O)c(OC)c1, the Potency [1] was “inactive”, the Potency [2] was “inactive” and the Potency [3] was “inactive”. The Potency [4] was “inactive”, the Potency [5] was “inactive” and the Potency [6] was “inactive”.
In the case of Cc1nc(N)sc1-c1ccnc(Nc2ccc(N3CCOCC3)cc2)n1, the Potency [1] was 3.85 µM (active), the Potency [2] was 20.9 µM (active) and the Potency [3] was 5.9 µM (active). For the same compound, the Potency [4] was 16.6 µM (active) and the Potency [6] was 18.7 µM (active).
In the case of O=C(O)c1cc(-c2ccccc2)nc2ccccc12, the Potency [1] was “inactive”, the Potency [2] was “inactive” and the Potency [3] was “inactive”. The Potency [4] was “inactive”, the Potency [5] was “inactive” and the Potency [6] was “inactive”.
In the case of CC1(C)CCC(CN2CCN(c3ccc(C(=O)NS(=O)(=O)c4ccc(NCC5CCOCC5)c([N+](=O)[O-])c4)c(Oc4cnc5[nH]ccc5c4)c3)CC2)=C(c2ccc(Cl)cc2)C1, the Potency [1] was 15.3 µM (active), the Potency [2] was 18.7 µM (active) and the Potency [3] was 11.8 µM (active). For the same compound, the Potency [4] was “inactive”, the Potency [6] was 18.7 µM (active) and the Potency [7] was 0.261 µM (active). The Potency [8] was 18.5 µM (active), the Potency [9] was “inactive” and the Potency [10] was 5.85 µM (active). For the same compound, the Potency [11] was “inactive”, the Potency [12] was “inactive” and the Potency [13] was “inactive”. The Potency [14] was “inactive”, the Potency [15] was “inactive” and the Potency [16] was “inactive”.
With CN(C)c1cc(NC(=O)CNC(C)(C)C)c(O)c2c1C[C@@H]1C[C@H]3[C@H](N(C)C)C(=O)C(C(N)=O)=C(O)[C@@]3(O)C(=O)C1=C2O the Potency [1] was “inactive”, the Potency [2] was “inactive” and the Potency [3] was “inactive”. The Potency [4] was “inactive”, the Potency [5] was “inactive” and the Potency [6] was “inactive”.
In the case of NC(N)=Nc1nc(CSCC/C(N)=N/S(N)(=O)=O)cs1, the Potency [1] was “inactive”, the Potency [2] was “inactive” and the Potency [3] was “inactive”. The Potency [4] was “inactive”, the Potency [5] was “inactive” and the Potency [6] was “inactive”.
With CC(C)(Cc1ccc2ccccc2c1)NC[C@@H](O)COc1cccc(Cl)c1C#N the Potency [1] was “inactive”, the Potency [2] was “inactive” and the Potency [3] was “inactive”. The Potency [5] was “inactive”.
With O=C(O)C(O)Cc1ccc(O)c(O)c1 (configuration not stated) the Potency [1] was “inactive”, the Potency [2] was “inactive” and the Potency [3] was “inactive”. For the same compound, the Potency [4] was “inactive”, the Potency [5] was “inactive” and the Potency [6] was “inactive”.
In the case of O=C1C(Cl)=C(NCCN2CCOCC2)C(=O)c2ncccc21, the Potency [1] was 9.68 µM (active), the Potency [2] was 5.9 µM (active) and the Potency [3] was 18.7 µM (active). For the same compound, the Potency [4] was 11.8 µM (active), the Potency [5] was 8.33 µM (active) and the Potency [6] was 4.69 µM (active). For the same compound, the Potency [7] was 4.14 µM (active), the Potency [8] was 1.04 µM (active) and the Potency [9] was 2.61 µM (active). For the same compound, the Potency [10] was 2.93 µM (active), the Potency [11] was 7.37 µM (active) and the Potency [17] was 5.85 µM (active). For the same compound, the Potency [12] was 14.7 µM (active), the Potency [13] was 1.47 µM (active) and the Potency [14] was 1.04 µM (active). The Potency [15] was 1.04 µM (active), the Potency [16] was 20.8 µM (active) and the Potency [18] was 1.17 µM (active). The Potency [19] was 1.17 µM (active).
With O=C(O)Cc1cccc2ccccc12 the Potency [1] was “inactive”, the Potency [2] was “inactive” and the Potency [3] was “inactive”. For the same compound, the Potency [4] was “inactive”, the Potency [5] was “inactive” and the Potency [6] was “inactive”.
